From PubChem BioAssay (NCATS)
Records with an inconclusive call do not appear. A call without a number means that no potency is given here. A number with no mark means an inactive call. Activity calls are given as the source filed them. Calls come from the whole dose curve; as a rule, active = well fitted curve in the direction sought with a large enough effect; inconclusive = small, poorly fitted or top-dose-only effect, or another doubt; inactive = no such curve, though single readings can be large; an effect the other way counts as inactive or inconclusive.

Experiments:
[1] = target: Rap guanine nucleotide exchange factor 3 (Homo sapiens) (UniProt O95398); assay: Confirmatory qHTS for antagonist of cAMP-regulated guanine nucleotide exchange factor 3 (EPAC1) (AID 1645880); conditions: EPAC1 Rap1B-BODIPY-GDP exchange, fluorescence; activity, negative = inhibition: at 115 µM (top of the series); note: nearly all actives have a fitted effect of over 55% in size; note: potency is the fitted concentration of half-maximal effect
Chain of Rap guanine nucleotide exchange factor 3 (Homo sapiens) (O95398 whole entry, looked up): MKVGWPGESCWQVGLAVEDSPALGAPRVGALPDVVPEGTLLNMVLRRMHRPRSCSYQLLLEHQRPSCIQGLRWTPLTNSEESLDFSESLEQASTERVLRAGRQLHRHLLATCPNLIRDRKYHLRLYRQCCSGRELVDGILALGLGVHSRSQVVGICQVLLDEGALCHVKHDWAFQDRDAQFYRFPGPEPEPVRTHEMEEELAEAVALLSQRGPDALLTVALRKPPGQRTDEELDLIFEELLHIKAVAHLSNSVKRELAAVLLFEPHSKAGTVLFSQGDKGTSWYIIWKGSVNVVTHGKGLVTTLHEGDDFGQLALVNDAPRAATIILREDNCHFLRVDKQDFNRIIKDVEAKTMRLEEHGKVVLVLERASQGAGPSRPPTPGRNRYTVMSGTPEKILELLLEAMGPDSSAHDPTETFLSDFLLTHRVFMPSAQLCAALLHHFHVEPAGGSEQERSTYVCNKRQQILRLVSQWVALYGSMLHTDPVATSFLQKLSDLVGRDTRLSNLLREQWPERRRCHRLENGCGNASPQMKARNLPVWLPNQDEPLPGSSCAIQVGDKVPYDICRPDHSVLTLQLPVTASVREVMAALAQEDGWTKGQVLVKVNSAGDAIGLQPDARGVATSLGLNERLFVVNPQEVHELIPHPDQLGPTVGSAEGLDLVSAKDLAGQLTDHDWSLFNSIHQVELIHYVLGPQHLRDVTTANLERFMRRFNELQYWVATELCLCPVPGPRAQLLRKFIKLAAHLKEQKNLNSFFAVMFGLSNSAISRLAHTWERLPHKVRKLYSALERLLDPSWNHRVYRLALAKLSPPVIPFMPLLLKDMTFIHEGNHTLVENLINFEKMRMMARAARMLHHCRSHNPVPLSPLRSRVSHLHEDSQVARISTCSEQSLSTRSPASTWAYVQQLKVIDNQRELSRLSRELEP
Summary of the method: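 Nucleotide exchange uses 100 nM EPAC1, 250 nM RAP1B-BODIPY-GDP and 50 uM GDP, with compounds in a concentration-titration series. After 5 min at room temperature, fluorescence (480 nm ex/540 nm em) is read every 5 min for 30 min. Data are normalized to control ATA and DMSO.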

[2] = target: Rap guanine nucleotide exchange factor 3 (Homo sapiens) (UniProt O95398); assay: Confirmatory qHTS for agonist of cAMP-regulated guanine nucleotide exchange factor 3 (EPAC1) (AID 1645881);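 note: EPAC1 catalysed release of BODIPY-GDP from Rap1B seen as fluorescence loss; nearly all actives have a fitted effect of over 75% in size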
[3] = target: Rap guanine nucleotide exchange factor 4 (Homo sapiens) (UniProt Q8WZA2); assay: Confirmatory qHTS for agonist of cAMP-regulated guanine nucleotide exchange factor 4 (EPAC2) (AID 1645884);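 note: nucleotide exchange releases bodipy-GDP from Rap1 and this lowers its fluorescence; nearly all actives have a fitted effect of over 65% in size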
Chain of Rap guanine nucleotide exchange factor 4 (Homo sapiens) (Q8WZA2 whole entry, looked up): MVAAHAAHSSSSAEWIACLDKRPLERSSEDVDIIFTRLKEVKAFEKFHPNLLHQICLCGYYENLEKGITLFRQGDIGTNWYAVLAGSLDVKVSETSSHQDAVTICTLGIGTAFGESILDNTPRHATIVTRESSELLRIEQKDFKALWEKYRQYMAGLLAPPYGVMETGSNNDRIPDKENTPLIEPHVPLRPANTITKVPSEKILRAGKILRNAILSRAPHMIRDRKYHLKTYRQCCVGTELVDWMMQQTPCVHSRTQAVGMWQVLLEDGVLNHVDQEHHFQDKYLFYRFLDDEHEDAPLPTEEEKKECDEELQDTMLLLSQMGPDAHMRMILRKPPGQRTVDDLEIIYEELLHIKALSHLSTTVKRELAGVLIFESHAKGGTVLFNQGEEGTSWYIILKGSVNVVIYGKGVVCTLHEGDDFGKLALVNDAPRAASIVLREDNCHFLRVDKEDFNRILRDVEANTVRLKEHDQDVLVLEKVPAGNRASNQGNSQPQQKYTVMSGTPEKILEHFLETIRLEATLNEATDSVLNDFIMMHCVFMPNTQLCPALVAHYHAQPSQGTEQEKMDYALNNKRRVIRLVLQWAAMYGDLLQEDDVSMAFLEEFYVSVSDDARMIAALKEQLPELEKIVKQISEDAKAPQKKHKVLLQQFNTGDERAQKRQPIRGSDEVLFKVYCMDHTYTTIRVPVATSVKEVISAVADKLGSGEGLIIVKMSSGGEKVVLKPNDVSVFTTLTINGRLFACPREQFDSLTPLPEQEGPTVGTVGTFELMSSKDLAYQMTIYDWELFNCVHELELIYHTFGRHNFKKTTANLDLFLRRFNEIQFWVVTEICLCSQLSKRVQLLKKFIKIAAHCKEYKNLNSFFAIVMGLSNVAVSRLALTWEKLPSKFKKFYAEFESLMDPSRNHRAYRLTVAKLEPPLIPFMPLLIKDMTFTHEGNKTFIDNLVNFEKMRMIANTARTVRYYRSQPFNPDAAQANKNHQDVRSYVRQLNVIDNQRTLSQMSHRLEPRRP

[4] = target: Rap guanine nucleotide exchange factor 3 (Homo sapiens) (UniProt O95398); assay: Counterscreen qHTS for antagonist of cAMP-regulated guanine nucleotide exchange factor 3 (EPAC1) (AID 1645888);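 note: fluorescence loss as bound BODIPY-GDP is released from Rap1B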
Summary of the method: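 Rap1B-BODIPY-GDP 250 nM + GDP 50 uM; cpds 7-pt, final 9.74 nM–152 uM (activator mode) or from 7.32 nM upwards (inhibitor mode); RT; FI 480/540 nm at 5 and 30 min, then ± cAMP, reread.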

Row | Compound | Potency [1] | Potency [2] | Potency [3] | Potency [4] | activation [3] | activity change, negative = inhibition [4]
1 | Cc1ccc(-c2nnc(Nc3ccc4c(c3)OCO4)c3ccccc23)cc1S(N)(=O)=O | 47.8 µM (active) | inactive | inactive | inactive | – | –
2 | Cc1cccc(C)c1-n1nnnc1C(c1ccnc2ccccc12)N(CCC#N)Cc1ccccc1 (stereo not given) | inactive | inactive | inactive | inactive | – | –
3 | CC(C)C(NC(=O)c1ccccc1)C(=O)OCn1nnc2ccccc2c1=O (stereo not given) | inactive | inactive | inactive | inactive | – | –
4 | O=C1C(O)=CC(=C(c2ccccc2)c2ccccc2)c2ccccc21 | inactive | inactive | inactive | inactive | – | –
5 | Nc1[nH]n2c(=O)cc(-c3ccccc3)nc2c1N=Nc1ccc(S(N)(=O)=O)cc1 | inactive | inactive | inactive | inactive | – | –
6 | COc1cc(/C=C2\COC/C(=C\c3ccc(O)c(OC)c3)C2=O)ccc1O | 23.9 µM (active) | inactive | inactive | inactive | – | –
7 | O=C(c1sc2cc(F)ccc2c1Cl)N1CCN(c2ccccc2)CC1 | inactive | inactive | inactive | inactive | – | –
8 | O=C(/C=C/c1ccco1)N1CCCC(c2ccccc2)C1 (stereo not given) | 67.5 µM (active) | inactive | inactive | inactive | – | –
9 | O=C(/C=C/c1ccco1)NCC1OCCc2ccccc21 (stereo not given) | 19 µM (active) | inactive | inactive | inactive | – | –
10 | CCSc1nc(-c2ccccc2)nc2c1CCCC2 | inactive | inactive | inactive | inactive | – | –
11 | CC(=O)c1ccc(N2CCN(C(=O)c3cc(-c4cccnc4)nc4ccc(Br)cc34)CC2)cc1 | inactive | inactive | inactive | inactive | – | –
12 | O=C1CC2(CCCCC2)Oc2ccc(F)cc21 | inactive | inactive | inactive | inactive | – | –
13 | CCSc1oc(-c2cccs2)nc1S(=O)(=O)c1ccccc1 | inactive | inactive | inactive | inactive | – | –
14 | COc1ccc2c(c1)C(CC(C)=O)N(c1ccc(-c3cccnc3)cc1)C(c1ccsc1)=C2 (stereo not given) | inactive | inactive | inactive | inactive | – | –
15 | COc1ccccc1N(CC(=O)Nc1ccc(Br)cc1F)S(=O)(=O)c1cccs1 | inactive | inactive | inactive | inactive | – | –
16 | COc1ccccc1CN(C)CC(=O)Nc1ccccc1-c1ccccc1 | inactive | inactive | inactive | inactive | – | –
17 | Cc1ccc(CNc2cc(C)nc3nc(-c4cccc(C)c4)nn23)cc1 | inactive | inactive | inactive | inactive | – | –
18 | CCOC(=O)c1ccccc1NC(=O)COC(=O)C(Cc1c[nH]c2ccccc12)NC(C)=O (stereo not given) | inactive | inactive | inactive | inactive | – | –
19 | CC(=O)C1C(=O)C=C(c2cccs2)CC1c1ccccc1 (stereo not given) | inactive | inactive | – | – | -4.19% [at 17.1 µM, percent relative to cAMP agonist control] | 2.3% [at 30.8 µM]
20 | O=C1ON=C(c2ccccc2)/C1=C/c1ccc(-c2ccccc2[N+](=O)[O-])o1 | 37.9 µM (active) | inactive | inactive | inactive | – | –

Row | Compound | Potency [1] | Potency [2] | Potency [3] | Potency [4] | activation [3] | activity change, negative = inhibition [4]
21 | Cn1c(N)c(C(=O)COC(=O)C2(c3ccc(Cl)cc3)CCCC2)c(=O)n(C)c1=O | inactive | inactive | inactive | inactive | – | –
22 | Cc1oc2c(c1C(=O)c1ccccc1)C(=O)C(=O)c1ccccc1-2 | 42.6 µM (active) | inactive | inactive | inactive | – | –
23 | O=C(O)CSc1cc(NS(=O)(=O)c2ccc(Cl)cc2)c2ccccc2c1O | 75.7 µM (active) | inactive | inactive | inactive | – | –
24 | O=c1[nH]nc(CNc2ccc(O)cc2)c2ccccc12 | inactive | inactive | inactive | inactive | – | –
25 | Cc1nc2ccccc2c(=O)n1N(c1ccccc1)c1ccccc1 | inactive | inactive | – | – | -5.22% [at 17.1 µM, percent relative to cAMP agonist control] | 9.75% [at 30.8 µM]
26 | Cc1cc(C)c2nc(N3C(=O)C(O)=C(C(=O)c4ccco4)C3c3ccc(O)cc3)sc2c1 (stereo not given) | 37.9 µM (active) | inactive | inactive | inactive | – | –
27 | COc1ccc2cc(/C=C3\SC(=S)NC3=O)c(N3CCOCC3)nc2c1 | 20 µM (active) | inactive | – | – | 0.207% [at 17.1 µM, percent relative to cAMP agonist control] | 3.21% [at 30.8 µM]
28 | COc1cc(/C=C2\C(=N)N3N=C(S(C)(=O)=O)SC3=NC2=O)ccc1OS(=O)(=O)c1ccc(C)cc1 | 60.1 µM (active) | inactive | inactive | inactive | – | –
29 | COC(=O)/C(=C/Nc1ccc(O)cc1)[N+](=O)[O-] | inactive | inactive | inactive | inactive | – | –
30 | COCc1cc(C)nc(SCC(=O)c2ccc(O)c(O)c2)c1C#N | 37.9 µM (active) | inactive | inactive | inactive | – | –
31 | O=C(CN1C(=O)c2ccccc2C1=O)Nc1cc([N+](=O)[O-])ccc1O | inactive | inactive | inactive | inactive | – | –
32 | CC#C[C@@H](CC)c1ccc2ccn(C)c2c1 | inactive | inactive | – | – | 5.93% [at 17.1 µM, percent relative to cAMP agonist control] | -25.8% [at 30.8 µM]
33 | Cn1c2c(c3ccccc31)CCN1CCC[C@]21c1ccccc1 | inactive | inactive | inactive | inactive | – | –
34 | CN1OC[C@@H]2CN(Cc3ccc(Cl)cc3)[C@H](c3ccc(-n4ccnc4)cc3)C[C@@H]21 | inactive | inactive | – | – | 4.62% [at 17.1 µM, percent relative to cAMP agonist control] | 1.17% [at 30.8 µM]
35 | CCOc1ccc(-n2c(SCC(=O)Nc3ccc(F)cc3)nc3c([nH]c4ccccc43)c2=O)cc1 | inactive | inactive | inactive | inactive | – | –
36 | Cc1cc2oc(=O)c(CC(=O)O)c(C)c2c2occ(C(C)(C)C)c12 | inactive | inactive | inactive | inactive | – | –
37 | Cc1ccc([N+](=O)[O-])cc1NC(=O)c1ccc(-c2ccccc2)cc1 | inactive | inactive | inactive | inactive | – | –
38 | Cc1nc(-c2ccc(C(=O)Nc3cccc(Br)c3)cc2)cs1 | inactive | inactive | inactive | inactive | – | –
39 | CC(=O)c1ccc(NC(=O)c2ccc3c(c2)C(=O)N(c2ccccn2)C3=O)cc1 | 8.49 µM (active) | inactive | inactive | inactive | – | –
40 | CCC(=O)N1CCc2cc(OC)c(OC)cc2C1COc1ccc(F)cc1 (stereo not given) | inactive | inactive | – | – | 5.75% [at 17.1 µM, percent relative to cAMP agonist control] | -5.57% [at 30.8 µM]

Row | Compound | Potency [1] | Potency [2] | Potency [3] | Potency [4] | activation [3] | activity change, negative = inhibition [4]
41 | Cc1nc2cc(-c3ccsc3-n3c(C)ccc3C)[nH]n2c(=O)c1Cl | 37.9 µM (active) | inactive | inactive | inactive | – | –
42 | Cc1cnc(C(=O)OCC(=O)Nc2ccc(Oc3ccccc3)cc2)cn1 | inactive | inactive | inactive | inactive | – | –
43 | O=C(Nc1ccc2nc3n(c(=O)c2c1)CCCCC3)c1c(F)ccc([N+](=O)[O-])c1F | 15.1 µM (active) | inactive | inactive | inactive | – | –
44 | CN(Cc1ccnc2ccccc12)C(=O)C1CCC(=O)N(Cc2ccccc2F)C1 (stereo not given) | inactive | inactive | inactive | inactive | – | –
45 | CCCOc1ccccc1NC(=O)c1c(-c2ccccc2)noc1C | inactive | inactive | inactive | inactive | – | –
46 | CCCc1nc2c3ccccc3ccn2c1CC(C)(C)C | inactive | inactive | inactive | inactive | – | –
47 | COc1ccc(C(=O)N/N=C/c2ccc3cccc(OCc4ccccc4)c3n2)cc1 | inactive | inactive | inactive | inactive | – | –
48 | Cc1nn(-c2ccccc2)c(Cl)c1/C=N/Nc1ccc(S(=O)(=O)Nc2ccccc2C(=O)O)cc1[N+](=O)[O-] | 42.6 µM (active) | inactive | inactive | inactive | – | –
49 | Cc1cc(C)cc(NC(=O)CSc2nnc(-c3cc4occc4n3C)n2-c2ccccc2C)c1 | inactive | inactive | inactive | inactive | – | –
50 | COc1ccc(/C=C2\N=C(SC)N(c3ccccc3OC)C2=O)cc1 | inactive | inactive | – | – | 7.24% [at 17.1 µM, percent relative to cAMP agonist control] | -8.08% [at 30.8 µM]
51 | CCc1nc2ccccc2c(C(=O)NCc2ccccc2)c1C | inactive | inactive | inactive | inactive | – | –
52 | COc1ccc(-c2nc(C)ncc2-c2ccc(Cl)cc2)c(O)c1 | inactive | inactive | inactive | inactive | – | –
53 | COc1ccc(C(C(=O)NC(C)(C)C)n2c(=O)c(-c3cc4ccccc4[nH]3)nc3ccccc32)cc1 (stereo not given) | inactive | inactive | inactive | inactive | – | –
54 | CCOC(=O)C(C)Sc1ncnc2c1nnn2-c1ccc(F)cc1 (stereo not given) | inactive | inactive | – | – | 3.03% [at 17.1 µM, percent relative to cAMP agonist control] | -4.79% [at 30.8 µM]
55 | COc1cc(/C=C2\C(=O)N(c3cccc(C(=O)O)c3)N=C2C)ccc1OCc1ccccc1 | 37.9 µM (active) | inactive | inactive | inactive | – | –
56 | COc1ccc(Br)cc1CNc1ccc(O)cc1 | inactive | inactive | inactive | inactive | – | –
57 | CC(C)=CCc1c(O)cc2oc3c(CC=C(C)C)c(O)c(O)c(CC=C(C)C)c3c(=O)c2c1O | 75.7 µM (active) | inactive | inactive | inactive | – | –
58 | CCN(CC1COc2ccccc2O1)C(=O)CN1C(=O)NC(C)(c2ccc(C)cc2)C1=O (stereo not given) | inactive | inactive | inactive | inactive | – | –
59 | O=C(CS(=O)(=O)c1ccccc1)c1cc2ccccc2oc1=O | inactive | inactive | – | – | 8.75% [at 17.1 µM, percent relative to cAMP agonist control] | -20.4% [at 30.8 µM]
60 | COc1cc(OC)c2c(-c3ccccc3)cc(=O)oc2c1C(CC(=O)N1CCOCC1)c1ccc2c(c1)OCO2 (stereo not given) | inactive | inactive | – | – | 1.13% [at 17.1 µM, percent relative to cAMP agonist control] | -9.45% [at 30.8 µM]
